Source: PubChem BioAssay (National Center for Advancing Translational Sciences (NCATS))
Compounds with a hit are over-represented: about 7% of the library has one in this group of screens.
IL1B secr inh: inflammasome signaling inhibition, IL-1 beta readout; activity change, % at 57.5 µM; THP-1 LPS/ATP IL-1B secretion, AlphaLISA, 16 h; hits give low values; actives 4.7% (n = 360,000); in the data active = activity change below about -50%; inconclusive = mostly about -30% to -49%; also: % is scaled to controls: 0 for no effect and ±100 for the full control effect
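THP-1 cells pretreated 1 hr with compounds (up to 57.5 uM final), then stimulated with LPS (250 ng/mL final) plus ATP (1.25 mM final); secreted IL-1B measured by AlphaLISA after 16 hr, decreased signal indicating inhibition.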
Integrin act MD: activates integrin-mediated alleviation for muscular dystrophy | alpha7betagal myoblasts, beta-gal FDG fluorescence, 48 h | AID 624291 | actives 0.064% (n = 350,000) | Potency, µM (top dose mostly 38.3 µM), for the others: at the highest dose activation, actives largely listed as activators;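 also: potency is read from the fitted curve at half-maximal effect; 100% = response of the positive control SU9516; nearly all actives have a fitted effect of over 60% in size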
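alpha7betagal+/- myoblasts (passage 13, 250/well) treated 48 h at 37C with compounds at 1:260 dilution of DMSO stock. Lysed, then beta-galactosidase activity read as FDG fluorescence (ex 480/em 540) after 30 min, with pre-read for autofluorescence.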
ATXN2 expr inh: reduces ATXN2 reporter expression in HEK-293 cells; HEK-293 ATXN2-luciferase reporter, luminescence, 24 h; Potency, µM (top dose mostly 57 µM), inactives show top-dose activity change, negative = inhibition, hits mostly inhibitors; actives 0.72% (n = 360,000); also: potency is read from the fitted curve at half-maximal effect; % is scaled to controls: 0 for no effect and ±100 for the full control effect; nearly all actives have a fitted effect of over 55% in size
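ATXN2-luciferase reporter cells (luciferase flanked by upstream and downstream ATXN2 gene portions) were treated 24 h at 37 °C with compounds at up to 57 uM. SteadyGlo luminescence gave expression; GF-AFC fluorescence gave viability.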
S2 tox: cell viability loss in ATXN counter-screen | AID 651635 | Potency, µM (highest dose often 56.7 µM), actives largely listed as cytotoxic | S2 cells (HEK-293 line with an ATXN2-luciferase reporter) viability, CellTiter-Fluor protease fluorescence, 24 h | actives 0.49% (n = 400,000); also: potency is read from the fitted curve at half-maximal effect; nearly all actives have a fitted effect of over 40% in size
DRD3 agonist: D3 dopamine receptor (human) agonism; AID 652048; actives 0.58% (n = 410,000); D3R DiscoveRx beta-arrestin cells, luminescence, 90 min; max activation, %; P35462; in the data active = max activation above about 30%; also: 0% is about no effect
Target sequence (P35462 whole entry, looked up): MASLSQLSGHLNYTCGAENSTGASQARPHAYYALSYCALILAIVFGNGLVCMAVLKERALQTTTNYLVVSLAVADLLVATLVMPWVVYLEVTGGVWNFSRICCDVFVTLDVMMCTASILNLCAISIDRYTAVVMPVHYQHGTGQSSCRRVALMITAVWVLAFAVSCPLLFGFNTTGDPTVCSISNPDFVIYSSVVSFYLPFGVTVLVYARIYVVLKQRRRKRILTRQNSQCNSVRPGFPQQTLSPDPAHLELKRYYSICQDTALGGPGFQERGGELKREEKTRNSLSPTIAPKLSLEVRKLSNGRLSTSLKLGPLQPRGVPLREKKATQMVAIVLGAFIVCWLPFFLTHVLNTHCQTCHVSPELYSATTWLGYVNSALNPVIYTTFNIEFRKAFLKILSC
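Agonist-mode cell screen: cells plated at 1500/well and incubated overnight at 37 °C, then exposed to library compounds for 90 min at 37 °C. Detection reagent was added for 30–60 min at room temperature, and luminescence was read.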
DRD3 antagonist: antagonists of human D3 dopamine receptor | P35462 | D3R cells, DiscoveRx beta-arrestin luminescence, antagonist mode; hits give low values | max response, negative = inhibition, % | actives 2.5% (n = 360,000); in the data active = max response below about -50%; inconclusive = no clear call, values can overlap the other calls; also: % is scaled to controls: 0 for no effect and ±100 for the full control effect
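Cells expressing the human receptor were seeded at 1500 cells/well, incubated overnight at 37 degrees C in 5% CO2, then exposed to library compounds with dopamine controls for 90 minutes at 37 degrees C before luminescent detection.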
* = called active by the depositor; i = inactive; u = inconclusive; x = not tested or not shown; ! = repeats disagree; [ ] = dose if it differs, or a comment. Unless noted, calls follow the shape of the dose curve; as a rule, active = well fitted curve in the direction sought with a large enough effect; inconclusive = small, poorly fitted or top-dose-only effect, or another doubt; inactive = no such curve, though single readings can be large; an effect the other way counts as inactive or inconclusive.

SMILES	IL1B secr inh	Integrin act MD	ATXN2 expr inh	S2 tox	DRD3 agonist	DRD3 antagonist
CCOC(=O)[C@H]1[C@H]2COc3ccccc3[C@@H]2N2C(=O)c3cc(Cl)ccc3NC(=O)[C@@]12C	u	3%	-1%	i	-12	-16
CCCCN(CC)S(=O)(=O)c1ccc(C(=O)Nc2nnc(CSC)o2)cc1	29	-10%	-25%	i	-8	-83*
COc1cccc(/C=C(/C(=O)OCC(N)=O)c2ccccc2)c1	-16	-16%	-12%	i	-3	-6
CC(NC(=O)CN1CCN(c2ncccn2)CC1)c1ccc(F)cc1 (stereo not given)	-12	4%	5%	i	-8	0
CCOC(=O)c1cnn(-c2ccccc2)c1NC(=O)c1ccccc1	25	-25%[7.66 µM]	12%	i	17	12
Cc1nn(-c2ccccc2)c(C)c1C(=O)OCC(=O)Nc1ccccc1F	-15	11%	45%	i	-1	3
CCOC(=O)C(NC(=O)Nc1ccc(F)cc1)(OCC)C(F)(F)F (stereo not given)	16	18%	-14%	u	-7	-53*
COc1ccc(Nc2nc3ccccc3nc2NS(=O)(=O)c2ccc(C)cc2)c(OC)c1	x	x	12%	i	5	x
Fc1cc(NCc2ccccc2)nc(NCc2ccccc2)n1	-60*	23%	5%	i	-4	-2
CCCCC[C@H](C)N1C[C@H](COCc2ccccc2)Oc2cc(N3CC[C@H](O)C3)ccc2S1(=O)=O	-20	x	-14%	u	8	26
Cc1ccc(OCCN2CCN(c3ncnc4sc(C)c(C)c34)CC2)cc1	u	-43%	-37%	i	33*	16
COc1ccc(NC(=O)COc2ccc(N(C)S(=O)(=O)c3ccc(Cl)cc3)cc2)cc1	-52*	11%	-24%	i	3	-2
CCOc1ccc(NC(=O)c2ccc(NC(=O)c3cn4c5c(c(N6CCN(C)CC6)c(F)cc5c3=O)OCC4C)cc2)cc1 (stereo not given)	-12	-3%	-18%	i	4	12
Cc1cc(Cl)ccc1OCC(=O)NC1CCCC1	-85*	7%	11%	i	1	11
Cc1c(CCOC(=O)C23CC4CC(CC(C4)C2)C3)sc[n+]1CC#N	-102*	-80%	u	x	1	14
Brc1ccc2[nH]c3c(c2c1)CCC3	-21	14%	74%	u	1	5
COc1cc(-c2ccc3oc(-c4cccc(C)c4)c(C#CC4(O)CCCCC4)c3c2)cc(OC)c1OC	-63*	8%	-19%	i	42*	10
Cc1[nH]c(=O)[nH]c(=O)c1S(=O)(=O)N1CCCC(C(=O)NCc2ccccc2Cl)C1 (stereo not given)	5	31%	-15%	i	-4	11
CCSc1ncc(Cl)c(C(=O)Nc2ccccc2Cl)n1	9	2%	x	i	2	20
Cc1cccc(N2CCN(C(=O)c3ccc4c(c3)CCN4S(C)(=O)=O)CC2)c1C	-51*	-29%	u	i	19	2
Cc1cccc2sc(N(CCN(C)C)C(=O)/C=C/c3cccs3)nc12	-93*	-42%	-11%	i	-22	u
Cc1ccccc1N1CCN(Cc2c[nH]c3ccccc23)CC1	u	-44%	u	u	-26	-86*
O=C(Nc1ccc(N2CCOCC2)cc1)c1ccc([N+](=O)[O-])o1	-96*	-62%	-6%	u	-13	u
COc1ccccc1C(=O)NNC1=C(C(=O)C(F)(F)F)CCC1	83	-24%	u	u	-34	-57*
COC(=O)c1cc(O)c(O)c(O)c1	24	-14%	2%	i	35*	-1
Cc1ccc(-n2nc3c(c2NC(=O)c2cccs2)CS(=O)(=O)C3)c(C)c1	4	u	x	i	-1	-4
